Experimental data as given in PubChem BioAssay AID540276 (National Center for Advancing Translational Sciences (NCATS), 2011).
“And” between values parts separate entries of the source, which are not always exact repeats. Identical values can stand only once. The whole screen tested about 300,000 compounds, of which about 5,400 (1.8%) were called active. Not shown: some 28% with an inconclusive outcome. The call rests on the fitted dose curve; tested in HEK293 cells. What follows is part of a selection rich in actives, with near analogues and random picks from the rest. Some structures have more than one record in an assay (separate samples or runs), and their calls can disagree.

test: qHTS for inhibitors of binding or entry into cells for Marburg Virus; settings: Marburg virus pseudotyped entry inhibition, cell reporter; series mostly up to 37.8 µM; activity change, negative = inhibition: at the top concentration
On the % scale 0 is the no-effect control and ±100 the full control effect; potency means the concentration at half of the fitted maximal effect.

Row | SMILES | activity change, negative = inhibition | Potency
1 | Cc1ccc(N2CC(C(=O)N3CCC4(CC3)CC(=O)c3ccccc3O4)CC2=O)cc1C (stereo not drawn) | -13.8% (inactive) | –
2 | O=C(c1ccc2c(c1)N(Cc1ccc(Cl)cc1)C(=O)c1ccccc1S2(=O)=O)N1CCCCC1 | 13.1% [at 46.1 µM] (inactive) | –
3 | COc1ccc(C)cc1N(CC(=O)N1CCCC1)S(=O)(=O)c1ccccc1 | 4.32% [at 46.1 µM] (inactive) | –
4 | CC(NC(=O)COC(=O)c1ccc2ccccc2n1)c1ccccc1 (stereo not drawn) | -0.241% (inactive) | –
5 | CCOc1cccc(NC(=O)Cn2nc(-c3ccc4c(c3)OCCO4)ccc2=O)c1 | 9.43% (inactive) | –
6 | Cc1ccc2nc(SCC(=O)N3CCN(c4ccccc4)CC3)nc(=O)n2c1 | 20.2% [at 46.1 µM] (inactive) | –
7 | Cc1cc(O)cc(O)c1C(=O)Cc1cnn(-c2ccccc2)c1 | 17.8% (inactive) | –
8 | CCCCNC1(C#N)CCN(Cc2ccccc2)CC1 | 0.651% (inactive) | –
9 | COc1ccc(/C=N/NC(=O)c2ccc3c(c2)OCCO3)c(OC)c1 | -0.257% (inactive) | –
10 | OC(COCCC12CC3CC(CC(C3)C1)C2)CN1CCCCC1 (stereo not drawn) | – | 2.91 µM (active)
11 | Cc1ccc(C)c(NC(=O)COC(=O)c2nn(C)c(=O)c3ccccc23)c1 | 11.2% (inactive) | –
12 | O=C(C1CC(=O)N(c2ccc(Br)cc2)C1)N1CCCC1 (stereo not drawn) | 1.98% (inactive) | –
13 | Cc1cc(C(=O)NNC(=O)c2cccc(S(=O)(=O)N3CCOCC3)c2)c2ccccc2n1 | -20.8% [at 46.1 µM] (inactive) | –
14 | CC1=C(C(=O)NC2CC(C)(C)Cc3c2cnn3-c2ccc(C)cc2)OCCO1 (stereo not drawn) | -19.3% (inactive) | –
15 | COc1cccc(/C=N/Nc2ncc(C(F)(F)F)cc2Cl)c1O | – | 0.794 µM (active)
16 | O=C(Cc1cccs1)N1CCCC(c2nc(-c3ccc(S(=O)(=O)N4CCCC4)cc3)no2)C1 (stereo not drawn) | -24.4% (inactive) | –
17 | COc1ccc(S(=O)(=O)NCCc2c[nH]c3ccccc23)cc1OC | -2.61% [at 46.1 µM] (inactive) | –
18 | CCOC(=O)C1=C(CN2CCc3ccccc32)NC(=O)NC1c1ccc(Cl)cc1 (stereo not drawn) | – | 16.4 µM (active)
19 | O=C(NCc1ccc2c(c1)OCO2)c1ccc2c(c1)C(=O)N(CC1CCCO1)C2=O (stereo not drawn) | 10.7% (inactive) | –
20 | Cc1ccc(S(=O)(=O)N2CCCC(C(=O)N3CCN(C)CC3)C2)cc1 (stereo not drawn) | 8.49% (inactive) | –
21 | CCOc1ccc(S(=O)(=O)Nc2ccc(S(=O)(=O)Nc3cc(OC)ccc3OC)cc2)cc1 | -15.2% (inactive) | –
22 | CSCCC(NC(=O)c1ccccc1)C(=O)N1CCN(Cc2ccc(Cl)cc2)CC1 (stereo not drawn) | – | 11.2 µM (active)
23 | COc1cccc(N(CC(=O)NC2CCCCCC2)S(=O)(=O)c2ccccc2)c1 | 15.1% (inactive) | –
24 | CC1CC(C)CN(CCC(=O)Nc2ccc3c(c2)CCC3)C1 (stereo not drawn) | – | 7.3 µM (active)
25 | O=C(Nc1ccc(S(=O)(=O)N2CCCCCC2)cc1)c1c(F)cccc1F | -9.13% (inactive) | –
26 | Cc1ccc2occ(/C=N/NC(=O)c3ccccc3C)c(=O)c2c1 | 24.7% (inactive) | –

Row | SMILES | activity change, negative = inhibition | Potency
27 | O=C(NN=Cc1ccccc1O)NN=Cc1ccccc1O | – | 3.98 µM (active)
28 | Cc1ccc(/C=N/NC(=O)C2=NNC(c3ccccc3)(c3ccccc3)C2)c(O)c1 | – | 8.91 µM (active)
29 | O=C(COC(=O)c1ccc(F)cc1)Nc1nc2ccc([N+](=O)[O-])cc2s1 | – | inactive
30 | c1ccc(C2c3[nH]c4ccccc4c3CCN2Cc2cccn2-c2cccnc2)nc1 (stereo not drawn) | -6.35% [at 46.1 µM] (inactive) | –
31 | CCn1c(SCC(=O)Nc2ccc(Br)cc2)nc2sc3c(c2c1=O)CCN(C)C3 | -2.58% [at 46.1 µM] (inactive) | –
32 | CC(=O)Nc1ccc(S(=O)(=O)NCC(=O)OCC(=O)c2ccc[nH]2)cc1 | -2.18% (inactive) | –
33 | Cc1ccc(-c2nn(-c3ccc(F)cc3)cc2C(=O)NCC(c2cccs2)N2CCOCC2)cc1 (stereo not drawn) | -10.9% [at 46.1 µM] (inactive) | –
34 | Nc1ncnc2c1cnn2C1CC(O)C(CO)O1 (stereo not drawn) | 18.4% (inactive) | –
35 | Cn1c(=O)c2c(nc(NCCNC(=O)c3ccco3)n2Cc2ccccc2F)n(C)c1=O | -2.49% [at 46.1 µM] (inactive) | –
36 | O=C(Cc1c[nH]c2ccccc12)OCCOC(=O)Cc1c[nH]c2ccccc12 | – | 18.3 µM (active)
37 | O=C(c1cnn(-c2ccc(Cl)cc2)c1)c1ccccc1O | – | 3.55 µM (active)
38 | Cc1ccc(OCc2nnc(SC3CCc4ccccc4C3=O)n2C)cc1 (stereo not drawn) | 11.2% (inactive) | –
39 | Cc1cc(N/N=C\c2ccc(Br)cc2)nc(-n2nc(C)cc2C)n1 | – | 2.24 µM (active)
40 | COc1ccc(C(=O)OCC(=O)N2CC(=O)Nc3ccccc32)cc1Br | 1.2% (inactive) | –
41 | FC(F)(F)Oc1ccc(NC(=S)NCc2ccccc2)cc1 | – | 11.2 µM (active)
42 | CCN(CCCNC(=O)CSc1cc(=O)n(C)c2cc(Cl)ccc12)c1cccc(C)c1 | -7.94% [at 46.1 µM] (inactive) | –
43 | COc1cccc(-n2c(N)cc(=O)nc2SCC(=O)Nc2cc(C)on2)c1 | 20.4% (inactive) | –
44 | O=C(C/C(=N\O)c1ccccc1O)C(F)F | 1.48% (inactive) | –
45 | O=C(N/N=C/C=C/c1ccco1)c1cccs1 | 12.6% [at 46.1 µM] (inactive) | –
46 | Cc1ccc2[nH]cc(CCNC(=O)c3ccc([N+](=O)[O-])cc3)c2c1 | 3.86% (inactive) | –
47 | COc1ccccc1CNC(=O)c1ccc(SC)cc1OC | 0.424% (inactive) | –
48 | CCOc1ccc(CN2CCN(Cc3ccon3)CC2CCO)cc1 (stereo not drawn) | -4.65% [at 46.1 µM] (inactive) | –
49 | Cn1c(SCC(=O)N2CCCc3ccccc32)nc2ccccc2c1=O | – | 12.6 µM (active)
50 | CCOc1ccc(C2NC(=S)NC3=C2CCc2ccccc23)cc1 (stereo not drawn) | – | 7.94 µM (active)
51 | C=CCNc1ncnc2ccc(Br)cc12 | – | inactive
52 | COc1ccc(C(=O)CC(=O)c2ccc(C)cc2)c(O)c1 | 1.43% [at 46.1 µM] (inactive) | –

Row | SMILES | activity change, negative = inhibition | Potency
53 | CCOc1cc(CNn2c(C)nnc2SCC(=O)NC(C)(C)C)ccc1OCC(=O)NC(C)(C)C | 8.16% [at 46.1 µM] (inactive) | –
54 | Cc1ccc(C(=O)Nc2ccc(NC(=O)c3cccs3)cc2)c(C)c1 | -1.43% [at 46.1 µM] (inactive) | –
55 | CCOC(=O)CN(C)Cc1c[nH]c2ccccc12 | -2.54% (inactive) | –
56 | CC(C)(C)c1ccc(C(=O)N2CCN(CCNC(=O)C(=O)Nc3ccc(F)cc3)CC2)cc1 | -27.6% (inactive) | –
57 | O=C(Nc1ccc(Cl)cn1)[C@H]1CCCN1S(=O)(=O)c1ccccc1 | -25.6% (inactive) | –
58 | CCCOc1ccccc1C1CC(=O)Nc2cc3c(cc21)OCO3 (stereo not drawn) | – | 6.31 µM (active)
59 | O=C1NC(c2ccccc2)Cc2ccncc21 (stereo not drawn) | 18% (inactive) | –
60 | CCN(CC)S(=O)(=O)c1ccc(CNC(=O)CN2C(=O)NC3(CCc4ccccc43)C2=O)cc1 (stereo not drawn) | 5.63% (inactive) | –
61 | CN1CCOC1c1ccc(C2OCCN2C)cc1 (stereo not drawn) | 1.02% (inactive) | –
62 | Cc1nn(-c2ccccc2)c(C)c1NC(=O)COc1ccc(Cl)cc1Cl | – | 11.6 µM (active)
63 | CCN(Cc1ccccc1)C(=O)Cc1ccc(OC)c(S(=O)(=O)N2CCOCC2)c1 | -9.98% (inactive) | –
64 | CN(CC(=O)Nc1ccc(C(N)=O)cc1)S(=O)(=O)c1ccc2c(c1)OCCO2 | 8.9% [at 46.1 µM] (inactive) | –
65 | O=C1c2ccccc2C(=O)N1CCCCCCN1C(=O)c2ccccc2C1=O | 11.3% [at 46.1 µM] (inactive) | –
66 | Cc1cc(C)c(S(=O)(=O)N2CCCC2CNC(=O)c2ccc3c(c2)OCO3)c(C)c1 (stereo not drawn) | 17.5% (inactive) | –
67 | CCOc1cc(N2CCOCC2)c(OCC)cc1NC(=O)COc1cccc2cccnc12 | – | 4.47 µM (active)
68 | O=C(Nc1cccc(S(=O)(=O)N2CCOCC2)c1)C12CC3CC(CC(C3)C1)C2 | 2.1% (inactive) | –
69 | COCC(C)NCc1cc(Br)ccc1OC (stereo not drawn) | -2.58% [at 46.1 µM] (inactive) | –
70 | Cc1cc(C)cc(NC(=O)CCN2C(=O)c3ccccc3C2=O)c1 | -3.01% [at 46.1 µM] (inactive) | –
71 | Cc1ccccc1N(C(=O)CNC(=O)c1cccs1)C(C(=O)NC1CCCC1)c1ccncc1 (stereo not drawn) | -23.4% [at 46.1 µM] (inactive) | –
72 | COc1cc(-c2noc(C3CCCN(S(=O)(=O)c4cccc(Cl)c4)C3)n2)cc(OC)c1OC (stereo not drawn) | – | inactive and 9.2 µM (active)
73 | O=C(CN1CCN(c2ccccn2)CC1)Nc1ccc(Br)cc1 | -17.9% [at 46.1 µM] (inactive) | –
74 | Cc1ccc2nc(C)c3c(c2c1)N(c1ccccc1)CC3 | – | 5.62 µM (active)
75 | O=C(c1ccccc1)c1ccc(OCC(O)CN2CCCC2)cc1 (stereo not drawn) | -24% [at 46.1 µM] (inactive) | –
76 | CCC(=O)Oc1cccc(C(=O)Nc2ccc(-c3nnc(-c4ccco4)o3)cc2)c1 | -28.3% (inactive) | –
77 | O=C1C2C3C=CC(C3)C2C(=O)N1c1ncc([N+](=O)[O-])s1 (stereo not drawn) | 2.32% [at 46.1 µM] (inactive) | –
78 | CCn1cc(CN2CCC(C(=O)Nc3cccc(-c4cccc(Cl)c4)c3)CC2)cn1 | – | 12.6 µM (active)

Row | SMILES | activity change, negative = inhibition | Potency
79 | O=C(Nc1cc(S(=O)(=O)N2CCOCC2)ccc1N1CCOCC1)c1c(F)cccc1Cl | 3.28% (inactive) | –
80 | Cc1ccc(Oc2cnn(-c3ccccc3)c(=O)c2Br)cc1 | 1.31% [at 46.1 µM] (inactive) | –
81 | COc1ccc(-n2cc(CNC3CCOCC3)c(-c3cccc(F)c3)n2)cc1 | – | 11.2 µM (active)
82 | O=C(CSc1nnc(N2CCOCC2)n1-c1cccc(F)c1)N1CCN(c2ccccn2)CC1 | -2.18% (inactive) | –
83 | COc1ccc(OC)c(Cc2cnc3nc(N)nc(N)c3c2C)c1 | – | 0.112 µM (active)
84 | Cc1cccc(OCC(=O)Nc2ccc(C(=O)O)cc2NC(=O)COc2cccc(C)c2)c1 | -5.1% (inactive) | –
85 | COc1ccc2[nH]c3nc(SCC(=O)NC4CC4)nnc3c2c1 | 10.1% [at 46.1 µM] (inactive) | –
86 | Cc1ccc(/C=N/NC(=O)COc2ccccc2-c2ccccc2)cc1 | – | 1.3 µM (active)
87 | CCOC(=O)N1CCC(N2Cc3cccc(C(=O)Nc4ccc(S(=O)(=O)N(CC)CC)cc4)c3C2=O)CC1 | 21.7% [at 46.1 µM] (inactive) | –
88 | COc1cccc(CNC(=O)CCC2CCCN(C(=O)c3ccc(F)c(Cl)c3)C2)c1 (stereo not drawn) | 2.45% (inactive) | –
89 | OCC1(CCc2ccccc2)CCN(Cc2ccc3nsnc3c2)CC1 | 32.1% [at 46.1 µM] (inactive) | –
90 | CC1CN(C(=O)c2cc(COc3c(F)cccc3F)on2)CCN1C (stereo not drawn) | 29.3% (inactive) | –
91 | CCOc1ccc(C2C(C(=O)O)c3ccccc3C(=O)N2CCN2CCOCC2)cc1 (stereo not drawn) | 4.39% (inactive) | –
92 | COc1cccc2cc(C(=O)NCc3ccc(C)cc3)c(=N)oc12 | -22.8% [at 46.1 µM] (inactive) | –
93 | O=C(COC(=O)Cc1c[nH]c2ccccc12)NCCc1ccccc1 | -9.54% [at 46.1 µM] (inactive) | –
94 | CC1CN(CCOc2ccccc2[N+](=O)[O-])CC(C)O1 (stereo not drawn) | -16.6% [at 46.1 µM] (inactive) | –
95 | Oc1cccc(CCc2ccccn2)c1 | 5.63% (inactive) | –
96 | Cc1ccc(NC(=O)NC(C)c2c(-n3cccc3)sc(C)c2C)c(C)c1 (stereo not drawn) | – | 11.2 µM (active)
97 | CC1CN(Cc2ccco2)C(=S)N(c2ccccc2)C1=O (stereo not drawn) | 18.1% (inactive) | –
98 | O=C(c1ccco1)N1CCN(C(=S)Nc2cc(F)cc(F)c2)CC1 | -3.01% [at 46.1 µM] (inactive) | –
99 | O=C(Nc1ccc(-n2cccn2)cc1)C1CCN(Cc2ccsc2)CC1 | -21% (inactive) | –
100 | CC1CN(CCCOc2ccccc2-c2ccccc2)CC(C)O1 (stereo not drawn) | -9.52% [at 46.1 µM] (inactive) | –
101 | COc1ccc(CC(=O)NC(C)c2ccc(Cl)c(Cl)c2)cc1S(=O)(=O)N1CCOCC1 (stereo not drawn) | -3.28% (inactive) | –
102 | C=CCN1CCN(C(=O)CCCc2ccccc2)CC1 | – | 2.51 µM (active)
103 | C[C@]12CC[C@H](O)CC1=CCC1C2CC[C@@]2(C)C1CC[C@@H]2NC(=O)CCC(=O)O (stereo partly drawn) | 3.4% (inactive) | –
